Assay outcomes deposited in PubChem BioAssay by National Center for Advancing Translational Sciences (NCATS).
Pf growth 96h – Primary qHTS for delayed death inhibitors of the malarial parasite plastid, 96 hour incubation | P. falciparum luciferase reporter growth, 96 h | Potency, µM (titrated, usually from 28.7 µM), inactives show top-dose activity change, negative = inhibition, hits mostly inhibitors | hit rate 6.9% among 320,000 | AID 504834, 2011; active means well fitted inhibition curve with a large enough effect; inconclusive means small, poorly fitted or top-dose-only effect, or another doubt; inactive means no such curve, though single readings can be large or run the other way; further: potency means the concentration at half of the fitted maximal effect; on the % scale 0 is the no-effect control and ±100 the full control effect
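96 h incubation, 37 C, 5% CO2, of luciferase-reporter P. falciparum-infected RBCs (2% hematocrit, 0.05% parasitemia final) with test compounds; endpoint luminescence.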
SARS PLP yeast – qHTS of Yeast-based Assay for SARS-CoV PLP. Potency, µM (series often up to 32.9 µM), inactives show top-dose activity, positive = growth rescue, hits mostly activators. hit rate 0.19% among 330,000. AID 485353, 2010. S. cerevisiae expressing SARS-CoV PLpro, growth rescue; further: potency means the concentration at half of the fitted maximal effect; 0% is about no effect; nearly all actives have a fitted effect of over 55% in size
Shiga toxin inh – A qHTS for Small Molecule Inhibitors of Shiga Toxin | Vero cells, Shiga toxin protein synthesis inhibition reporter | AID 2315, 2010 | inhibition, % at 38.7 µM | hit rate 9.2% among 290,000; in the data active means inhibition mostly above about 28%, no sharp cut-off; inactive means mostly below about 43%; further: 0% is about no effect
Pf growth 48h – Primary qHTS for delayed death inhibitors of the malarial parasite plastid, 48 hour incubation; Potency, µM (doses to about 28.7 µM), without a hit: top-dose activity change, negative = inhibition, most hits filed as inhibitors; hit rate 5.9% among 310,000; P. falciparum luciferase growth in erythrocytes, 48 h; AID 504832, 2011; active means well fitted inhibition curve with a large enough effect; inconclusive means small, poorly fitted or top-dose-only effect, or another doubt; inactive means no such curve, though single readings can be large or run the other way; further: potency means the concentration at half of the fitted maximal effect; on the % scale 0 is the no-effect control and ±100 the full control effect
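First compound was added to culture medium, then infected red cells at 0.1% parasitemia and 2% hematocrit (final). After incubation at 37 C under 5% CO2, luciferase detection reagent was dispensed and light output recorded.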
NS1 inh – qHTS Assay for Inhibitors of Influenza NS1 Protein Function. Potency, µM (titrated, usually from 46.1 µM), inactives show top-dose activity, positive = more growth. hit rate 0.4% among 270,000; further: potency means the concentration at half of the fitted maximal effect; actives are rising curves; nearly all actives have a fitted effect of over 50% in size
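In this qHTS, NS1 from influenza A is expressed in budding yeast, where it slows growth. Cells are switched from glucose to 2% galactose medium (pH 6.0, -URA), treated with compound, and growth recovery is read at OD600.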
CHX counter – Cycloheximide Counterscreen for Small Molecule Inhibitors of Shiga Toxin. cell reporter, cycloheximide protein synthesis inhibition counterscreen. max response, %. hit rate 12% among 300,000. AID 2314, 2010; in the data active means max response mostly above about 13%, no sharp cut-off; inactive means mostly below about 14%; further: read at 38.3 µM for the half of the compounds with a filed dose; 0% is about no effect
* marks the source's active call; other numbers are inactive results; i = inactive; ? = inconclusive; · = no result given. This is a sample that favours compounds with a hit; in the whole collection about 21% have one here. Unless noted, the call rests on the fitted dose curve.

SMILES	Pf growth 96h	SARS PLP yeast	Shiga toxin inh	Pf growth 48h	NS1 inh	CHX counter
CCS(=O)(=O)N1CCN(c2ccc([N+](=O)[O-])c(NCC3CCCO3)c2)CC1 (stereo not drawn)	?	1.0%	25.6	-21.0%	1.6%	0.5
CC1Cc2ccccc2N1C(=O)CN1CCC(C(N)=O)CC1 (stereo not drawn)	-14.5%	0.4%	-2.8	32.8%	·	1.1
Cc1cc(C)c2nc(N3CCCC(C(=O)NC4CCCC4)C3)sc2c1 (stereo not drawn)	5.22µM*	-2.4%	4.7	8.3%	-3.4%	12.1
COc1ccc(NC(=O)Cc2nnc(SCC(=O)Nc3nccs3)n2C)cc1	3.29µM*	-5.9%	-2.3	10.7%	1.4%	-2.2
CCC(=O)Nc1cccc(-c2cn3ccsc3n2)c1	·	-14.0%	42.9	111.7%	-4.1%	17.2
CCOc1cc2c(cc1OCC)CN(CC(=O)Nc1ccccc1C(=O)NC1CC1)CC2	?	0.0%	·	?	·	·
CCOC(=O)c1ccc2nc(C)cc(Nc3cccc(C(=O)O)c3)c2c1	-10.7%	22.7%	-16.0	16.0%	?	-3.6
Cn1c(SCC(=O)N2CCCC2)nnc1-c1cnccn1	58.6%	0.7%	-2.2	14.2%	5.8%	5.1
Cc1cc(OCC(=O)NCCO)ccc1Cl	53.4%	27.9%	6.6	7.9%	8.0%	-2.8
CC(C)(C)c1cc(C=C(C#N)C#N)cc(C(C)(C)C)c1O	1.47µM*	·	·	2.62µM*	-45.3%	·
C[C@H](CO)N1C[C@H](C)[C@@H](CN(C)Cc2ccncc2)Oc2c(NC(=O)Cc3ccccc3)cccc2C1=O	·	-1.6%	·	·	·	·
Nc1nc(N)nc(-c2ccc(Oc3ccccc3)cc2)n1	-5.5%	-39.2%	25.6	·	-169.4%	27.5
COc1ccccc1NC(=O)c1ccc(NC(=O)C2CC2C)cc1 (stereo not drawn)	·	-1.3%	·	·	·	·
Cc1nc2ccc(NC(=O)c3ccc(Cl)s3)cc2s1	35.3%	-2.3%	76.6*	·	5.0%	15.0
CN(C(=O)c1ccc(OC2CCN(C(=O)c3cccnc3)CC2)cc1)C1CCCCC1	?	-0.5%	-4.0	-7.5%	-2.4%	-1.5
COC(=O)c1c(C(=O)OC)c(-c2ccc(C)cc2)n2c1CS(=O)(=O)C2	1.65µM*	-11.1%	-3.3	·	5.2%	-6.1
COc1cc(CNCCCN2CCOCC2)c(Br)cc1OCC(=O)Nc1ccccc1C	?	-0.8%	34.1	10.4µM*	9.2%	11.7
Cc1ccc(OC(=O)c2oc3ccc(F)cc3c2C)c(C)c1	95.8%	-25.8%	45.7	-3.8%	-45.3%	34.6*
CCn1c(COc2ccc(C)cc2)nc2ccccc21	45.3%	-2.5%	78.6*	71.5%	-42.5%	43.9*
COc1ccc(N(CC(=O)NCCSCc2ccco2)S(=O)(=O)c2ccccc2)cc1OC	11.7µM*	-2.2%	16.8	-20.9%	16.1%	-1.5
Cc1c(C)c2ccc(OC(C)C(=O)N3CC[C@@]4(O)CCCC[C@H]4C3)c(C)c2oc1=O (stereo partly drawn)	?	7.7%	0.6	?	-12.7%	3.3
CCOc1ccc(C(=O)NCc2cccs2)cc1	0.657µM*	4.6%	83.2*	17.1%	-14.2%	14.1
CCc1ccc(/C=C/C(=O)C2C(=O)c3ccccc3C2=O)cc1	0.928µM*	-12.6%	54.2	0.928µM*	19.6%	11.7
Cc1nn(-c2cccc(Cl)c2)c2nc(-c3ccncc3)cc(C(=O)N3CCOCC3)c12	6.57µM*	-6.0%	5.6	?	·	3.5
CC(NC(=O)c1cc(Br)ccc1Br)c1ccccc1 (stereo not drawn)	41.0%	-1.2%	18.5	23.7%	2.7%	-1.4
SMILES	Pf growth 96h	SARS PLP yeast	Shiga toxin inh	Pf growth 48h	NS1 inh	CHX counter
CCCN(CCC)S(=O)(=O)c1ccc(C(=O)Nc2nnc(-c3cc(OC)cc(OC)c3)o2)cc1	?	2.9%	-7.1	·	-18.2%	-7.2
CC(=O)N1CCN(c2ccc(NC(=O)c3ccc(N4CCCC4)c([N+](=O)[O-])c3)cc2Cl)CC1	?	2.4%	-7.8	11.7µM*	2.0%	10.2
Cc1ccc(S(=O)(=O)N2CCOCC2)cc1NC(=O)c1cc([N+](=O)[O-])ccc1N1CCOCC1	12.4%	-3.6%	·	3.7%	·	·
COc1ccc(CNC(=O)C2(C)Cc3ccccc3C(=O)O2)cc1 (stereo not drawn)	-9.3%	-0.3%	-4.8	26.8%	2.8%	-2.1
NC(=O)NC(=O)[C@H]1CCCC[C@@H]1C(=O)O	·	·	·	·	3.5%	·
CCCCCC1CCC(c2ccc(C(N)=O)cc2)CC1 (stereo not drawn)	2.94µM*	-1.5%	-17.0	1.1%	4.1%	-2.4
COc1cccc(C(=O)NCC(c2ccco2)N2CCOCC2)c1 (stereo not drawn)	-0.7%	1.4%	·	-5.4%	·	·
CCOc1ccc(CN(C)C(=O)c2ccc(NC(=O)CC3SC(N4CCCC4)=NC3=O)cc2)cc1 (stereo not drawn)	?	3.7%	15.0	?	-7.7%	4.2
CCC1CCc2c(sc(NC(=O)c3ccco3)c2C(N)=O)C1 (stereo not drawn)	57.6%	-29.4%	95.7*	102.1%	10.2%	30.4*
COc1ccc(CNC(=O)C2CCN(S(=O)(=O)c3ccc(Br)s3)CC2)cc1	-13.1%	-2.2%	-2.8	-24.2%	24.1%	-2.8
O=C(N/N=C/C=C/c1ccccc1)NC1CCCCC1	2.1%	-2.1%	43.4	-6.8%	-50.2%	16.3*
Cc1ccc(NC(=O)CCC(=O)N/N=C/c2ccc([N+](=O)[O-])o2)cc1C	1.85µM*	-4.5%	-5.3	7.38µM*	3.4%	-2.1
C=CCn1c(C)cc(C(=O)CSc2nnc(NCc3ccccc3)s2)c1C	?	-14.6%	57.2	-16.6%	-123.0%	46.4*
COc1ccc(/C(C)=N/Nc2ccccc2Cl)c(O)c1	207.8%	-0.5%	47.6*	114.2%	-0.8%	36.9*
CC1CN(Cc2ccc(C#N)cc2Cl)CC(C)O1 (stereo not drawn)	0.0%	?	19.7	5.7%	-1.9%	10.6
CC(C)(C)NC(=O)C(c1ccncc1)N(C(=O)Cn1nnc(-c2ccc(F)cc2)n1)c1ccccc1F (stereo not drawn)	35.8%	-0.8%	37.7	?	-2.7%	20.6*
COC(=O)c1cc(NC(=O)C2CC(=O)NC(=NCc3ccc(OC)cc3)S2)cc(C(=O)OC)c1 (stereo not drawn)	41.2%	0.2%	-7.0	7.2%	5.3%	0.6
C[C@H](CO)N1C[C@H](C)[C@@H](CN(C)Cc2ccc(-c3ccccc3)cc2)Oc2c(NC(=O)Nc3ccc(C(F)(F)F)cc3)cccc2C1=O	·	1.4%	·	·	·	·
O=C(NCCN1CCCC1)c1ccc2c(c1)N(Cc1ccccc1)C(=O)c1ccccc1S2(=O)=O	29.4%	0.9%	-7.2	8.28µM*	-4.5%	5.9
